SMILES strings stand for the structures. Inconclusive results are not listed. Unmarked numbers belong to inactive results. Activity calls are given as the source filed them. The call rests on the fitted dose curve; in most records, active means well fitted cell-killing curve with a large enough effect in the repeat runs; inconclusive means weak or mixed curves, or effect the other way; inactive means flat fitted curve, though single readings scatter.
On the % scale 0 is the no-effect control and ±100 the full control effect.

A short description of the test: qHTS RealTime-Glo MT Cell Viability Assay in HEK293 cells - 0 hour (AID 1224880). Further: top concentration of the series differs between compounds; nearly all actives have a fitted effect of over 45% in size. The conditions noted are these: RealTime-Glo luminescence; series mostly up to 76.8 µM; activity change, negative = cytotoxicity: at the top concentration. The source says:
U.S. Tox21 Program National Center for Advancing Translational Sciences [NCATS] NIH Chemical Genomics Center [NCGC] U.S. Environmental Protection Agency [EPA] National Institutes of Environmental Health Sciences [NIEHS] National Toxicology Program [NTP] U.S. Food and Drug Administration [FDA] Tox21 Assay Overview: Measure of cell viability is critical in the cell-base assay. Analysis of cell viability is necessary for the characterization of cell responses to cytotoxic drugs and environmental stress. A RealTime-Glo MT Cell Viability Assay to monitor cell viability in real time of continues cell culture during 40 hours of compound treatment was used to screen Tox21 10K library compounds in Hek293 cells. The RealTime-Glo MT Cell Viability Assay is a nonlytic, homogeneous, bioluminescent method to measure cell viability in real time using a simple, plate-based method. The assay involves adding NanoLuc luciferase and a cell-permeant prosubstrate to cells in culture. Viable cells reduce the proprietary prosubstrate to generate a substrate for NanoLuc luciferase. This substrate diffuses from cells into the surrounding culture medium, where it is rapidly used by the NanoLuc Enzyme to produce a luminescent signal. The signal correlates with the number of viable cells, making the assay well suited for cytotoxicity studies.
Tox21 Assay Protocol Summary: The mixture of Hek293 cell suspension and reagents were dispensed at 600cells/6 ul/well in 1536-well tissue culture treated black solid bottom plates using a Multidrop dispenser. After the assay plates were incubated at a 37 C/5% CO2 incubator for 5 hours, 23 nL of compounds dissolved in DMSO, positive and negative controls was transferred to the assay plate by a pintool work station. The plates were incubated at 37 C for 40 hours. The luminescence intensity were measured at 0h, 8h, 16h, 24h, 32h and 40h time points using ViewLux plate reader during compound treatment.
(In qHTS, concentration-response curves come from the screen itself.)
Consider `CNC(=O)O/N=C(/CSC)C(C)(C)C`, for which the “activity change, negative = cytotoxicity” value was 6.44%.
Turning to `O=C(O)C(F)(F)C(F)(F)C(F)(F)C(F)(F)C(F)(F)C(F)(F)F`, the “activity change, negative = cytotoxicity” value was -2.21%.
In the case of `COc1cc(CC(C)N)cc(OC)c1OC` (stereo not given), the “activity change, negative = cytotoxicity” value is -4.27%.
In the case of `Cc1ccc(-c2nc3ccc(C)cn3c2CC(=O)N(C)C)cc1`, the “activity change, negative = cytotoxicity” value was -2.89% [at 35.3 µM].
As to `Cn1c(CCCC(=O)O)nc2cc(N(CCCl)CCCl)ccc21`, the “activity change, negative = cytotoxicity” value was 1.12% [at 35.3 µM].
With `Clc1nc(Cl)nc(Nc2ccccc2Cl)n1`, the “activity change, negative = cytotoxicity” value was -0.742%.
In the case of `CCN(CCO)CCO`, the “activity change, negative = cytotoxicity” value is 13.9%.
`CN=CNc1ccc(C)cc1C`: the “activity change, negative = cytotoxicity” value is 0.619%.
In the case of `CC(C)(C)c1cc(O)ccc1O`, the compound was classed as inactive.
For `Cc1ccc(S(=O)(=O)N[C@@H](CCCCN)C(=O)CCl)cc1`, the “activity change, negative = cytotoxicity” value is -2.26% [at 35.3 µM].
Consider `C[N+]1(C)CCCCC1`, for which the “activity change, negative = cytotoxicity” value is 8.55%.
Take `CC1=C2[C@H]3OC(=O)[C@@H](C)[C@@H]3CC[C@@]2(C)C=CC1=O`: the “activity change, negative = cytotoxicity” value is -0.0626% [at 35.3 µM].
As to `CCCC[N+](=O)[O-]`, the “activity change, negative = cytotoxicity” value is 9.05%.
Regarding `C=C(Cl)CSC(=S)N(CC)CC`, the “activity change, negative = cytotoxicity” value was -10.6%.
On the same count and under the same terms, next, `CCCOc1nn(C(=O)NS(=O)(=O)c2ccccc2C(=O)OC)c(=O)n1C`: 17.9%; `CCC1(c2ccccc2)C(=O)N(COC)C(=O)N(COC)C1=O`: 3.34% [at 35.3 µM]; `O=S1(=O)OCCO1`: 2.07%.
Regarding `CCNc1nc(Cl)nc(NC(C)(C)C)n1`, the “activity change, negative = cytotoxicity” value was 12.6%.
As to `N#CN=C1SCCN1Cc1ccc(Cl)nc1`, the “activity change, negative = cytotoxicity” value is 2.62%.
In the case of `CC(=NC#N)N(C)Cc1ccc(Cl)nc1`, the “activity change, negative = cytotoxicity” value was 1.44%.
On to `CCCN1CCC[C@@H]2Cc3nc(N)ncc3C[C@H]21`, for which the “activity change, negative = cytotoxicity” value was -11.1% [at 35.3 µM].
With `COP(=O)(OC)O/C(C)=C/C(=O)N(C)C`, the “activity change, negative = cytotoxicity” value was 8.12%.
Take `Cc1ccc(Cl)c(O)c1`: the “activity change, negative = cytotoxicity” value was 6.94% [at 35.3 µM].
Turning to `ClCC1CO1` (stereo not given), the “activity change, negative = cytotoxicity” value was -6.74%.
Take `C=CCC1(C(C)CC)C(=O)NC(=O)NC1=O` (stereo not given): the “activity change, negative = cytotoxicity” value is -4.06% [at 35.3 µM].
Consider `C[C@H]1CCCC(=O)CCC/C=C/c2cc(O)cc(O)c2C(=O)O1`, for which the “activity change, negative = cytotoxicity” value was 18.1% [at 35.3 µM].
On to `O=C(Cl)OCc1ccccc1`, for which the “activity change, negative = cytotoxicity” value was -0.264%.
Still for that read-out and setting: then `CCOC(=O)C(Cl)Cc1cc(-n2nc(C)n(C(F)F)c2=O)c(F)cc1Cl` (stereo not given), with -9.64%; and `CC[C@@H](CO)NC(=O)[C@@H]1C=C2c3cccc4c3c(cn4C)C[C@H]2N(C)C1`, with -7.1% [at 35.3 µM]; and `CCC(C)C(C)(COC(N)=O)COC(N)=O` (stereo not given), with -1.22% [at 35.3 µM].
`CC1N=C(N)OC1c1ccccc1` (stereo not given): the “activity change, negative = cytotoxicity” value was -1.77%.
As for `CC(=O)OCC1=C(C(=O)O)N2C(=O)[C@@H](N)[C@H]2SC1`, the activity change, negative = cytotoxicity is -1.9% [at 15.8 µM].
For `COc1cc(CCN)cc(OC)c1OC`, the “activity change, negative = cytotoxicity” value is -15.4%.
As to `NNC(N)=O`, the “activity change, negative = cytotoxicity” value is -3.08%.
With `Oc1ccc(Cc2ccc(O)cc2)cc1`, the “activity change, negative = cytotoxicity” value is 7.81%.
Regarding `O=c1[nH]c2ccccc2o1`, the “activity change, negative = cytotoxicity” value was 1.56%.
Regarding `[O-][Br+2]([O-])O`, the “activity change, negative = cytotoxicity” value was 0% [at 35.3 µM].
As for `O=C1CC(=O)NC(=O)N1`, the “activity change, negative = cytotoxicity” value was -5.33%.
As for `CCC1(CC)C(=O)C=CNC1=O`, the “activity change, negative = cytotoxicity” value is -3.89% [at 35.3 µM].
As for `CC(C)(N)Cc1ccccc1Cl`, the “activity change, negative = cytotoxicity” value was 23.3% [at 35.3 µM].

These data come from PubChem BioAssay (Tox21).
